Bioassay records as filed in PubChem.
Rows were chosen to be rich in hits. Some 18% of all compounds tested hit in one or more screens of this group.
TGFb inhibitor: qHTS for Inhibitors of TGF-b | Potency, µM (titrated, usually from 46.1 µM), hits mostly inhibitors | 1.2% of 410,000 active | AID 588855, 2011 | HepG2 CAGA-GFP TGF-b/SMAD3 reporter, GFP fluorescence, 18 h; TGF-beta stimulated, 500 pg/mL final; also: nearly all actives have a fitted effect of over 65% in size
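TGF-beta reporter screen: HEPG2 CAGA-GFP, 1% FBS, 500 pg/mL TGF-beta final, 18 h; per-cell GFP summed per well; curves fitted and categorized by class.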
TDP1 cell CPT: qHTS for Inhibitors of human tyrosyl-DNA phosphodiesterase 1 (TDP1): qHTS in cells in presence of CPT | chicken DT40 Tdp1-/-;hTDP1 cells + 20 nM CPT, ATP luminescence, 48 h | Potency, µM (highest dose often 46.2 µM), most hits filed as inhibitors | AID 686979, 2013 | 12% of 420,000 active; also: nearly all actives have a fitted effect of over 55% in size
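Chicken DT40 Tdp1-/- cells complemented with human TDP1, 400 cells/well, exposed to compounds plus 20 nM camptothecin for at least 48 h at 37 C; viability read as ATP content by CellTiter-Glo luminescence.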
TDP1 block: qHTS Assay for Inhibitors of Tyrosyl-DNA Phosphodiesterase (TDP1); recombinant TDP1, AlphaScreen DNA substrate cleavage; Potency, µM (top dose mostly 130 µM), hits mostly inhibitors; 0.28% of 350,000 active; AID 485290, 2010; also: nearly all actives have a fitted effect of over 40% in size
Target sequence (Q9NUW8 whole entry, looked up): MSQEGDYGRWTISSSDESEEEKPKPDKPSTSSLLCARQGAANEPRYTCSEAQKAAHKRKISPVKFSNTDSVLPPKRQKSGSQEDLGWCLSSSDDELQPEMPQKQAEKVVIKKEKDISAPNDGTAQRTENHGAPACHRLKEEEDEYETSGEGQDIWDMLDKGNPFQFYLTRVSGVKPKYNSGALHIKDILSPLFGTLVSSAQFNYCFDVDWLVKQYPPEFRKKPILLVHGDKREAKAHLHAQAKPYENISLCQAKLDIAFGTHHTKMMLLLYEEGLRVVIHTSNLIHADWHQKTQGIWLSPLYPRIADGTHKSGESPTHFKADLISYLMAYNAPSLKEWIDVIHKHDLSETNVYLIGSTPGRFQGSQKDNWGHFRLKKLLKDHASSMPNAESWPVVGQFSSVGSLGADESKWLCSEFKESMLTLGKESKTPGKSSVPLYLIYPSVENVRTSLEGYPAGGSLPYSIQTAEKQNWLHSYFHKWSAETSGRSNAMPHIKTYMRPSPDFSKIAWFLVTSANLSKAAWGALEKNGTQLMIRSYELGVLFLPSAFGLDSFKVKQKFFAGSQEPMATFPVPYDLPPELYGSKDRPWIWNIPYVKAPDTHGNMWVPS
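Recombinant human Tdp1 (E. coli-expressed, 1 nM final) preincubated with compounds 15 min at room temperature, then 5'-biotin/3'-phosphotyrosine-FITC DNA substrate (15 nM final) added for 5 min. AlphaScreen beads (10 ug/ml final) added 10 min; cleavage lowers signal.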
TDP1 cell noCPT: qHTS for Inhibitors of human tyrosyl-DNA phosphodiesterase 1 (TDP1): qHTS in cells in absence of CPT. DT40 Tdp1-/- hTDP1 cells, no CPT, ATP luminescence, 48 h. Potency, µM (top dose mostly 46.2 µM), most hits filed as inhibitors. 15% of 420,000 active. AID 686978, 2013; also: nearly all actives have a fitted effect of over 55% in size
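Luminescent ATP content (CellTiter-Glo) served as the growth readout. Knockout chicken DT40 cells expressing human TDP1 were exposed to compounds without camptothecin for a minimum 48 hr at 37 °C.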
HepG2 viability: qHTS for Inhibitors of TGF-b: Cytotox Counterscreen | HepG2 CAGA-GFP viability, ATP luminescence, 18 h | 0.76% of 410,000 active | AID 588856, 2011 | Potency, µM (highest dose often 46.1 µM), usual class: cytotoxic
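CellTiter-Glo luminescence gave cytotoxicity after 18 hours at 37 degrees C. The cells were HepG2 CAGA-GFP in 1% FBS DMEM, stimulated with 500 pg/mL TGF-beta after compound addition. %Activity was normalised to no-cell wells (complete cell-killing) and DMSO (no toxicity), and curves were fitted and classified.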
IL-1B inflam inh: qHTS for Inhibitors of Inflammasome Signaling: IL-1-beta AlphaLISA Primary Screen; THP-1 LPS/ATP IL-1B secretion, AlphaLISA, 16 h; hits give low values; activity change, % at 57.5 µM; 4.7% of 360,000 active; in the data active = activity change below about -50%; inconclusive = mostly about -30% to -49%
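THP-1 cells pretreated 1 hr with compounds (up to 57.5 uM final), then stimulated with LPS (250 ng/mL final) plus ATP (1.25 mM final); secreted IL-1B measured by AlphaLISA after 16 hr, decreased signal indicating inhibition.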
Numbers stand for hits; - = inactive; ? = inconclusive; . = no result given; [ ] = another dose, or the depositor's remark. Unless noted, calls follow the shape of the dose curve; as a rule, active = well fitted curve in the direction sought with a large enough effect; inconclusive = small, poorly fitted or top-dose-only effect, or another doubt; inactive = no such curve, though single readings can be large; an effect the other way counts as inactive or inconclusive.

SMILES	TGFb inhibitor	TDP1 cell CPT	TDP1 block	TDP1 cell noCPT	HepG2 viability	IL-1B inflam inh
O=C(Nc1ccc2oc(-c3cccnc3)nc2c1)c1ccc(Br)cc1	-	-	.	-	-	.
COc1ccc(/C=N/NC(=O)c2ccc(CN3c4cccc5cccc(c45)S3(=O)=O)cc2)cc1	-	-	-	?	-	-
N/C(=N\OC(=O)CC(c1ccccc1)c1ccccc1)c1cccnc1	?	12µM	-	?	-	?
O=C(NCCCN1CCCC1)c1ccc2c(Cl)c3c(nc2c1)CCCC3	?	?	-	15µM	-	.
O=C(NCc1ccco1)c1sc(=S)n2c1[nH]c(=O)c1ccccc12	?	-	-	?	-	-59.2
C[C@@H](NC(=O)c1ncn2c1c(=O)[nH]c1ccc(Br)cc12)c1ccccc1	-	?	.	21µM	-	-
CCN(CC)S(=O)(=O)c1cccc(-n2c(O)c(C=Nc3ccccc3C(=O)O)c3ccccc3c2=O)c1	-	4.1µM	-	2.1µM	-	-
CN(C)Cc1ccccc1Sc1ccc(Br)cc1	-	-	-	-	-	?
Cc1cc(C)c(OCC(=O)N(Cc2ccc(N(C)C)cc2)Cc2ccco2)c(C)c1	.	12µM	-	7.3µM	-	.
Cc1[nH]n2c(=O)c3c(nc2c1-c1ccc(Cl)cc1)CCC3	-	11.6µM	-	20.6µM	-	-
Cc1cc(NC(=O)c2cccc(Br)c2)no1	-	-	.	-	-	-
CCOc1ccc2[nH]c3c(NCCOC)ncnc3c2c1	-	?	.	-	-	-
Cc1ccc(-c2nn(-c3ccccc3)cc2CO)cc1	-	-	.	-	-	-
Brc1cccc(OCCCNC2CCCC2)c1	-	?	.	21µM	-	?
CCOC(=O)C1=CN(Cc2ccco2)S(=O)(=O)N(CC)C1c1ccc(C(F)(F)F)cc1 (centres undefined)	?	23µM	-	16µM	-	-
c1ccc(C(c2ccccc2)N2CC[C@@]3(CCCNC3)C2)cc1	.	?	.	26µM	.	.
CCOC(=O)C1=CN(Cc2ccc(OC)cc2)C=C(C(=O)OCC)C1c1cccs1	-	?	?	?	-	-63.9
Cc1ccc(NS(=O)(=O)c2ccc(C(=O)N3CC(C)CC(C)C3)cc2)cc1 (centres undefined)	-	21µM	-	16µM	-	-
COc1cccc(CNC(=O)c2cc(S(=O)(=O)N3CCCCCC3)cn2C)c1	-	?	-	?	-	.
O=C(Cc1cccs1)Nc1nc2c(s1)CCCC2	-	?	-	?	-	-
O=C(/C=C/c1ccc2c(c1)OCO2)NC1CCCC1	-	-	.	-	-	-
c1ccc(Cc2cc[n+](Cc3ccccn3)cc2)cc1	-	21µM	-	9.2µM	-	-
O=C(Nc1ccc(Br)cc1)c1cc(-c2cccs2)nc2ccccc12	-	?	.	?	-	.
O=C(NNC(=S)Nc1ccccc1Cl)C1CC1	-	-	-	-	-	-
CC(C)CO/N=C1/C[C@@H](O)[C@@H](O)[C@@H]2[C@@H]3C(=O)N(c4cccc(Oc5ccccc5)c4)C(=O)[C@H]3CC[C@@H]12	.	.	-[21 µM]	.	.	.
SMILES	TGFb inhibitor	TDP1 cell CPT	TDP1 block	TDP1 cell noCPT	HepG2 viability	IL-1B inflam inh
O=C(NCCCNc1ccnc2cc(Cl)ccc12)c1ccccc1F	-	?	.	?	-	-
CCNC(=S)N=Nc1c(O)[nH]c2ccc(C(C)C)cc12	-	5.17µM	-	5.17µM	-	-
CN(C)/C=N/c1c(C#N)cnn1-c1ccccc1	-	-	-	-	-	-
CC1(C(=O)NCc2ccccc2)Cc2c(-c3ccc(C(N)=O)cc3)ccnc2O1 (centres undefined)	-	1.6µM	.	2.1µM	-	-
C[C@H]1C(c2ccccc2)=NN(c2ccccc2)[C@@H]1CO	.	.	-	.	.	.
CCOC(=O)[C@@H]1CSCCS(=O)(=O)N1	-	12µM	.	18µM	-	-
CSc1ccc(/C=C2\C=Cc3ccc([N+](=O)[O-])cc32)cc1	-	?	.	11µM	-	.
CC1=C(C(=O)OC(C)C)C(C)C(C(=O)OC(C)C)=C(C)N1	-	11.2µM	-	?	-	?
O=C(NC(=S)Nc1ccccc1F)C1CCCCC1	.	.	-	.	.	.
CCCN1Cc2cccc(C(=O)NCCc3ccccc3)c2C1=O	-	?	.	-	-	-
CCN(Cc1ccccc1)C(=O)c1c(-c2ccccc2Cl)noc1C	-	?	.	12µM	-	-
O=C1C[C@H]2CCCCC(=O)N3CC[C@@H](C1)[C@@H]23	-	-	-	-	-	-
CCn1c(=O)cc(SCC(=O)NCc2cccnc2)c2ccccc21	-	-	-	-	-	-
COc1cc(Cl)c(CNC[C@H]2O[C@@H](n3cnc4c(=O)[nH]c(N)nc43)[C@H](O)[C@@H]2O)c(Cl)c1O	-	-	.	-	-	-
COc1cc(C2c3[nH]c4ccccc4c3C[C@H]3C(=O)N(CCO)CC(=O)N23)cc(OC)c1OC (some centres undefined)	-	?	.	21µM	-	-
